# Reference: publication PMC7862700, “An all-to-all approach to the identification of sequence-specific readers for epigenetic DNA modifications on cytosine”
# Legend:
# Experiment in all cases: DAPPL (digital affinity profiling via proximity ligation, sequencing); 10 mM Tris-HCl pH 7.5, 50 mM NaCl, 1 mM DTT, 4% glycerol, room temperature, 30 min; GST-TFs on glutathione beads, 16-mer random dsDNA library, 0.1% formaldehyde crosslink after washing; high values mean tight binding
# [1] = biological target: T1, FEV (Homo sapiens, UniProt Q99581 1-238); settings: protein: recombinant; tags: N-terminal GST; dsDNA, one strand shown
# T1 sequence: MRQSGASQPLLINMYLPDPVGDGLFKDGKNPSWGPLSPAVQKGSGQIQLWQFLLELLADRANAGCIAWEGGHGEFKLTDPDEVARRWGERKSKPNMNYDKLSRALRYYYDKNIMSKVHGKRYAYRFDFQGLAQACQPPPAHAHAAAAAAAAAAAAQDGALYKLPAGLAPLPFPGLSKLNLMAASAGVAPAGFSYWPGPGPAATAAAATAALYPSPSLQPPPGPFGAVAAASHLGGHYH
# Summary of the method: (§1)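 Yeast served to express human transcription factors as GST fusions, which were then captured on glutathione beads and labelled with DNA barcodes. Pooled with a tag-only sample, they were incubated with 200 nmole of a 16-mer random double-stranded DNA library for 30 min at room temperature in Tris/NaCl/DTT/glycerol buffer, washed, crosslinked with 0.1% formaldehyde, ligated by proximity, amplified by PCR and sequenced. Dividing each hexamer's read frequency for a factor by its frequency for the tag-only sample gives the binding signal.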
# [2] = biological target: ETV5 (Homo sapiens, UniProt P41161 1-510); settings: protein: recombinant; tags: N-terminal GST; dsDNA, one strand shown
# Chain of ETV5 (P41161 whole entry): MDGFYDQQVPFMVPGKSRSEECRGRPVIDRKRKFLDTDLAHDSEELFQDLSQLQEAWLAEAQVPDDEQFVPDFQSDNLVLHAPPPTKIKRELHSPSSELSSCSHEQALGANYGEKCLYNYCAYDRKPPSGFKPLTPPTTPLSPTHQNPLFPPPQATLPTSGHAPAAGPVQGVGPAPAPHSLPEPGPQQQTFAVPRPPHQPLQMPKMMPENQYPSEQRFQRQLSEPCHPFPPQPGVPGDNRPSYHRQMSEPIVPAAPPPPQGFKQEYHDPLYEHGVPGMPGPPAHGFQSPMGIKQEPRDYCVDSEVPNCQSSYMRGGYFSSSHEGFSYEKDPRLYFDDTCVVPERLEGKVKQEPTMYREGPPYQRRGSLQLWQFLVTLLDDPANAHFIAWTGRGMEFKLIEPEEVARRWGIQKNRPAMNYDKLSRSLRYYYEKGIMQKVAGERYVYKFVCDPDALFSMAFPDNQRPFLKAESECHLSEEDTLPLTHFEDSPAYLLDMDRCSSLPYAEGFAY
# Summary of the method: as §1
# [3] = biological target: HSF1 (Homo sapiens, UniProt Q00613 1-529); settings: protein: recombinant; tags: N-terminal GST; chain copies: 3; dsDNA, one strand shown
# Chain of HSF1 (Q00613 whole entry): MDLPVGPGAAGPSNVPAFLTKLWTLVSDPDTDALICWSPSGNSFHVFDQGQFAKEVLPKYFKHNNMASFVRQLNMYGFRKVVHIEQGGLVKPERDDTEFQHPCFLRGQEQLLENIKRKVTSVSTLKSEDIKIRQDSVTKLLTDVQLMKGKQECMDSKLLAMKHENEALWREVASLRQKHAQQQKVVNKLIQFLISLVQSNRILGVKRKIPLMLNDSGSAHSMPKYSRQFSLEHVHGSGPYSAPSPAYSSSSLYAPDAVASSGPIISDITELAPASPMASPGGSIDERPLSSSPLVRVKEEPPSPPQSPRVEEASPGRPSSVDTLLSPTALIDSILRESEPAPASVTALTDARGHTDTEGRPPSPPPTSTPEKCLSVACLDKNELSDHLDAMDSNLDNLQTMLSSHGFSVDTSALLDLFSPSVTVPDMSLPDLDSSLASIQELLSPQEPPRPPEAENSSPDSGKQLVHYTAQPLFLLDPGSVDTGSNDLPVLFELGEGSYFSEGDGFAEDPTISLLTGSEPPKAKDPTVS
# Summary of the method: as §1
# [4] = biological target: T2, SPIC (Homo sapiens, UniProt Q8N5J4 1-248); settings: protein: recombinant; tags: N-terminal GST; dsDNA, one strand shown
# T2 sequence: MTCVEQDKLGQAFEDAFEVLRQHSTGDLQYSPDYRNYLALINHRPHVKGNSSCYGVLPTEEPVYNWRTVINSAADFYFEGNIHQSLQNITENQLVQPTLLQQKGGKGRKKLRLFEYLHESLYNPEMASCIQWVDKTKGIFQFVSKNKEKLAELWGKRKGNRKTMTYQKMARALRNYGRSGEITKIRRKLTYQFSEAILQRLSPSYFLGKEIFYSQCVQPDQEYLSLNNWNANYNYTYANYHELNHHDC
# Summary of the method: as §1
# [5] = biological target: ELF4 (Homo sapiens, UniProt Q99607 1-663); settings: protein: recombinant; tags: N-terminal GST; dsDNA, one strand shown
# Chain of ELF4 (Q99607 whole entry): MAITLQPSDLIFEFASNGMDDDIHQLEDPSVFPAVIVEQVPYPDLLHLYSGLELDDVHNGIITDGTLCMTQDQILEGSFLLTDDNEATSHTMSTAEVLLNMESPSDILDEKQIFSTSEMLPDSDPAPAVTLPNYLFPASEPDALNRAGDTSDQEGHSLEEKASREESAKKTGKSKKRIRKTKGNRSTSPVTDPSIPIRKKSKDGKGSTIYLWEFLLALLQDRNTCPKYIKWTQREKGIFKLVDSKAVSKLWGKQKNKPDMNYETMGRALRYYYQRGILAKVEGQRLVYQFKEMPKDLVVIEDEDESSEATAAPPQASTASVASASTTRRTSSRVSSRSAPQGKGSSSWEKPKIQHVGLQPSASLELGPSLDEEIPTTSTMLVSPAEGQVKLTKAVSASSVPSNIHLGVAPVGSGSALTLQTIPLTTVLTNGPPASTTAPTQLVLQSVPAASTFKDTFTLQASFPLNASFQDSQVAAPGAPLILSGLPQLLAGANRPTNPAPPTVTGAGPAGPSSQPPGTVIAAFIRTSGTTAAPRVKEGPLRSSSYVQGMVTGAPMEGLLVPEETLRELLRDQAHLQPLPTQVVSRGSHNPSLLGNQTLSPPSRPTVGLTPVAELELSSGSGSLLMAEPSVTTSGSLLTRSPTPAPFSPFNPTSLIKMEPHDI
# Summary of the method: as §1
# [6] = biological target: T3, ELK4 (Homo sapiens, UniProt P28324-2 1-405); settings: protein: recombinant; tags: N-terminal GST; dsDNA, one strand shown
# T3 sequence: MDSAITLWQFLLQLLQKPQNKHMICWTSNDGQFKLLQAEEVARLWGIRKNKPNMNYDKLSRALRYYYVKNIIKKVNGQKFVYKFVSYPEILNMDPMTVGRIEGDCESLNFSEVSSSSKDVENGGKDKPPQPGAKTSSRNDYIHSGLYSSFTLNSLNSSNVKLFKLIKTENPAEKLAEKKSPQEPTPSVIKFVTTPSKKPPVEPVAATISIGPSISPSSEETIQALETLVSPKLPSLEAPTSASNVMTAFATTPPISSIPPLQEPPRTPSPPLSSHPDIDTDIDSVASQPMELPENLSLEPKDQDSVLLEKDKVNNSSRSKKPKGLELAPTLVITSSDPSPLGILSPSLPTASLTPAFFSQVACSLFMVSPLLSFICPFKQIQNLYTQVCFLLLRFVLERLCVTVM
# Summary of the method: as §1
# [7] = biological target: T4, ETV2 (Homo sapiens, UniProt O00321 1-342); settings: protein: recombinant; tags: N-terminal GST; dsDNA, one strand shown
# T4 sequence: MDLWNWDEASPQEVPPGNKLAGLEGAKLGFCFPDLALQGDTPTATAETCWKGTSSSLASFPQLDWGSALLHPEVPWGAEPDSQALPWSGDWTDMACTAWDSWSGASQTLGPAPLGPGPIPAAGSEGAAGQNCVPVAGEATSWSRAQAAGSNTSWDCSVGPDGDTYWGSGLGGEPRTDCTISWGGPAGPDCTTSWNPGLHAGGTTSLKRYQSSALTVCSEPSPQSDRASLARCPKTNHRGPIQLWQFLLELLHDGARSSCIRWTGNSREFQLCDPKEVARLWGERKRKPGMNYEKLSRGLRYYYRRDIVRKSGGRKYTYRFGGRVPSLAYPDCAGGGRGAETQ
# Summary of the method: as §1
# [8] = biological target: T5, ELF3 (Homo sapiens, UniProt P78545 1-371); settings: protein: recombinant; tags: N-terminal GST; dsDNA, one strand shown
# T5 sequence: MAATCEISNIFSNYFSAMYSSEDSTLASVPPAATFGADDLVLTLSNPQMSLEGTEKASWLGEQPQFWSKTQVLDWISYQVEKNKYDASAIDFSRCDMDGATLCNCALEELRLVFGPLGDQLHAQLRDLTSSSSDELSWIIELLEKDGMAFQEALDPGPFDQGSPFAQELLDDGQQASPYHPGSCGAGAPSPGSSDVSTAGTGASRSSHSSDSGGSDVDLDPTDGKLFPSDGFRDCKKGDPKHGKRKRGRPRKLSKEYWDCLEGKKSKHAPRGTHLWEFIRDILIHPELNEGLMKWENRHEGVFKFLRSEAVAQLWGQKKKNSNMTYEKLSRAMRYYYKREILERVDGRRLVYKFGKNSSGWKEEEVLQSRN
# Summary of the method: as §1
# [9] = biological target: CRX (Homo sapiens, UniProt O43186 1-299); settings: protein: recombinant; tags: N-terminal GST; dsDNA, one strand shown
# Chain of CRX (O43186 whole entry): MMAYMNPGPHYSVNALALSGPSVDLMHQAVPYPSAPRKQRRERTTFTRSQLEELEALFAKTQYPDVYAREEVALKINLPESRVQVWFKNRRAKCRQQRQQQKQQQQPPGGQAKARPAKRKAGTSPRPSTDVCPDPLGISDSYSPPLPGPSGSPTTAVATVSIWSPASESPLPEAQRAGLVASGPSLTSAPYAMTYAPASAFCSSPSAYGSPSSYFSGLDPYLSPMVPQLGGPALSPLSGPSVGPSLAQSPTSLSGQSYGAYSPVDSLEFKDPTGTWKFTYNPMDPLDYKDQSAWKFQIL
# Summary of the method: as §1
# [10] = biological target: ETV1 (Homo sapiens, UniProt P50549 1-477); settings: protein: recombinant; tags: N-terminal GST; dsDNA, one strand shown
# Chain of ETV1 (P50549 whole entry): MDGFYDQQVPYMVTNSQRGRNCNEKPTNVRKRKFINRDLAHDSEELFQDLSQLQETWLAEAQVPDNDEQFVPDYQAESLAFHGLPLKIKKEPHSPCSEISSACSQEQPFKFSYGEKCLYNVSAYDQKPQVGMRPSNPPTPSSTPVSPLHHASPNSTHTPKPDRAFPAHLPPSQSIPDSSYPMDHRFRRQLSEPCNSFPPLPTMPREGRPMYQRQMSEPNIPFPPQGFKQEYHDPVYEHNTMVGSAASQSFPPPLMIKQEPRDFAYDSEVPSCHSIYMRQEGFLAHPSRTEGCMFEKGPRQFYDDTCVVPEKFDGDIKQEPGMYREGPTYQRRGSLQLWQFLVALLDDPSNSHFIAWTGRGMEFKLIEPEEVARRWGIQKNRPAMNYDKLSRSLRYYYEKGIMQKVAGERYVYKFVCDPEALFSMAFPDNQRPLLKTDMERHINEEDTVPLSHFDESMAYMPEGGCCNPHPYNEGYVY
# Summary of the method: as §1
# [11] = biological target: T6, ERF (Homo sapiens, UniProt P50548 1-548); settings: protein: recombinant; tags: N-terminal GST; dsDNA, one strand shown
# T6 sequence: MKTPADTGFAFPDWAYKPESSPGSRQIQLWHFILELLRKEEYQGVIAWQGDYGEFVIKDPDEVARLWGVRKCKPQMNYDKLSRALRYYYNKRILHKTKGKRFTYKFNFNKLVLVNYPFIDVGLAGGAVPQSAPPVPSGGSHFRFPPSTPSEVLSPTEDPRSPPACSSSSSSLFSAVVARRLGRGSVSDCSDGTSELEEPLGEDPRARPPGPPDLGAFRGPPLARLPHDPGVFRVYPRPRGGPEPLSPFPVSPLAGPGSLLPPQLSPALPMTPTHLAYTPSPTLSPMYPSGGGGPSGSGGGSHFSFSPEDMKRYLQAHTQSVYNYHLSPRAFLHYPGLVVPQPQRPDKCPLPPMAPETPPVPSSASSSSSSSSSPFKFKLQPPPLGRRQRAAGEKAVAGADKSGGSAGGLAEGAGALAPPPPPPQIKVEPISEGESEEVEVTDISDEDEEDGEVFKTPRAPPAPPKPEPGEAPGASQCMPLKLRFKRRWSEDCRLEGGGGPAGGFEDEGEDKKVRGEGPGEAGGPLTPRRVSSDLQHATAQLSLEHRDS
# Summary of the method: as §1
# [12] = biological target: T7, ETV3L (Homo sapiens, UniProt Q6ZN32 1-361); settings: protein: recombinant; tags: N-terminal GST; dsDNA, one strand shown
# T7 sequence: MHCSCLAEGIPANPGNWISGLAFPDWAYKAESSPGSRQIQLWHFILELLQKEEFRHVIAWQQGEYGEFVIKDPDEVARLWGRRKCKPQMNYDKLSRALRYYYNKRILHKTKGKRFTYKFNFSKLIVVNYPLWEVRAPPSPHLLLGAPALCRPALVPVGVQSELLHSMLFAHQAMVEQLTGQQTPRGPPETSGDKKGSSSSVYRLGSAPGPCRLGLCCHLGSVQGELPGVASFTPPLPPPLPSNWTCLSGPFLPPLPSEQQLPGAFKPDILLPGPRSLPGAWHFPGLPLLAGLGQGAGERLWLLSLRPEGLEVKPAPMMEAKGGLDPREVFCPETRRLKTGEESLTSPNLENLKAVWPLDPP
# Summary of the method: as §1
# [13] = biological target: T8, ETS2 (Homo sapiens, UniProt P15036 1-469); settings: protein: recombinant; tags: N-terminal GST; dsDNA, one strand shown
# T8 sequence: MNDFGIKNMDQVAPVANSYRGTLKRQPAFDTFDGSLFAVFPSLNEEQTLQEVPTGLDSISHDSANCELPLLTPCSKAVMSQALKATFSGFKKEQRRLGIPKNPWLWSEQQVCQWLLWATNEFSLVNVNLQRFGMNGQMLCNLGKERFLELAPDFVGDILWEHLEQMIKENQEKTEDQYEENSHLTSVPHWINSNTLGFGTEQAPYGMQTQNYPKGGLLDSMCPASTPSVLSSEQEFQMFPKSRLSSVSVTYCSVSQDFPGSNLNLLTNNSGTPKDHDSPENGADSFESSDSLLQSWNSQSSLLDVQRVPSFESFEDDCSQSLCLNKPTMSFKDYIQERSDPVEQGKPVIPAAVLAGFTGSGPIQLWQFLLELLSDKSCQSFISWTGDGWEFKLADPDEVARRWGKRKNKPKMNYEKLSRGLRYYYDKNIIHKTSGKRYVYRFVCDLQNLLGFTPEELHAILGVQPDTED
# Summary of the method: as §1
# [14] = biological target: T9, SPDEF (Homo sapiens, UniProt O95238 1-335); settings: protein: recombinant; tags: N-terminal GST; dsDNA, one strand shown
# T9 sequence: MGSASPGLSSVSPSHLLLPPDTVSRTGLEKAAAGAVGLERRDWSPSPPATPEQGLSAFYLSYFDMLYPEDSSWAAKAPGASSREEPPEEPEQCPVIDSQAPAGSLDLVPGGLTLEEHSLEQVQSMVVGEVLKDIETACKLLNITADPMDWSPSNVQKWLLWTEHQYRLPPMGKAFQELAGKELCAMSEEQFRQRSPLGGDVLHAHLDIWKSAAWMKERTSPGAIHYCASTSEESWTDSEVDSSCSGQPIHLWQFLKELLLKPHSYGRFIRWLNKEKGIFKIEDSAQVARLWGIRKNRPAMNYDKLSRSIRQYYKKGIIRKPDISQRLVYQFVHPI
# Summary of the method: as §1
# [15] = biological target: T10, ETV7 (Homo sapiens, UniProt Q9Y603 1-341); settings: protein: recombinant; tags: N-terminal GST; dsDNA, one strand shown
# T10 sequence: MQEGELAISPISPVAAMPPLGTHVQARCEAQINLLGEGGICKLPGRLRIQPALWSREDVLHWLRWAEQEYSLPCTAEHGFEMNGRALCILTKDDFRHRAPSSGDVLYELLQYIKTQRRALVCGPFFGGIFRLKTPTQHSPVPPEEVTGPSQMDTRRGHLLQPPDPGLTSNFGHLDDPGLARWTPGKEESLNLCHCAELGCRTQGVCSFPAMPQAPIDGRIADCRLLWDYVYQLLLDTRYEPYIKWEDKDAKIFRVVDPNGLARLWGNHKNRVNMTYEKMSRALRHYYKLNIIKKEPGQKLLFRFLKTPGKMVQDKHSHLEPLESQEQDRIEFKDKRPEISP
# Summary of the method: as §1
# [16] = biological target: T11, ELF5 (Homo sapiens, UniProt Q9UKW6-2 1-255); settings: protein: recombinant; tags: N-terminal GST; dsDNA, one strand shown
# T11 sequence: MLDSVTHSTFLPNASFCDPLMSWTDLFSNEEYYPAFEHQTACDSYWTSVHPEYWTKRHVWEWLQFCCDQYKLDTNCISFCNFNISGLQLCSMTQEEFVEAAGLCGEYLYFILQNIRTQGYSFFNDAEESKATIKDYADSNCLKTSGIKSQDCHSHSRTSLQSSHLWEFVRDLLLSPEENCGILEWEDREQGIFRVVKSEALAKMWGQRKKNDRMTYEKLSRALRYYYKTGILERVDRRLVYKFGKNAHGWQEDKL
# Summary of the method: as §1
# [17] = biological target: T12, ETV3 (Homo sapiens, UniProt P41162-2 1-143); settings: protein: recombinant; tags: N-terminal GST; dsDNA, one strand shown
# T12 sequence: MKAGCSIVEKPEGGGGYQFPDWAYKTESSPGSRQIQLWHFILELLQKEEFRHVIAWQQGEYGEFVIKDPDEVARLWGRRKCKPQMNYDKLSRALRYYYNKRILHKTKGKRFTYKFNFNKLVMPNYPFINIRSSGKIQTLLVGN
# Summary of the method: as §1
# [18] = biological target: ETV6 (Homo sapiens, UniProt P41212 1-452); settings: protein: recombinant; tags: N-terminal GST; dsDNA, one strand shown
# Chain of ETV6 (P41212 whole entry): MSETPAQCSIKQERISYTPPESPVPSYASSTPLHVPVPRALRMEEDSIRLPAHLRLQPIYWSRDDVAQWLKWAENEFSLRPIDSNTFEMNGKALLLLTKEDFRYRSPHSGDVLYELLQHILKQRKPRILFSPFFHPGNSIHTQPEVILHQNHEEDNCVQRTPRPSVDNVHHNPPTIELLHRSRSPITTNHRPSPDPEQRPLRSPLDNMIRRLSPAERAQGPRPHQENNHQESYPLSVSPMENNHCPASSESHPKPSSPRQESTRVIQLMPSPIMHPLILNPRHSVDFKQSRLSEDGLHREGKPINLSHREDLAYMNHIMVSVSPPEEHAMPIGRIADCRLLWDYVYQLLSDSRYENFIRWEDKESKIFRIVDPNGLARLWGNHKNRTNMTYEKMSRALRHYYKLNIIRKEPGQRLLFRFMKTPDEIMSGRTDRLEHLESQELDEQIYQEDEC
# Summary of the method: as §1
sequence,measurement,setting,value
ATTAAC,binding signal,[1],"1.27 fold enrichment (6-mer frequency, TF over GST control)"
same,binding signal,[2],"1.27 fold enrichment (6-mer frequency, TF over GST control)"
same,binding signal,[3],"2.07 fold enrichment (6-mer frequency, TF over GST control)"
same,binding signal,[4],"1.3 fold enrichment (6-mer frequency, TF over GST control)"
same,binding signal,[5],"1.3 fold enrichment (6-mer frequency, TF over GST control)"
same,binding signal,[6],"1.25 fold enrichment (6-mer frequency, TF over GST control)"
same,binding signal,[7],"1.21 fold enrichment (6-mer frequency, TF over GST control)"
same,binding signal,[8],"1.29 fold enrichment (6-mer frequency, TF over GST control)"
same,binding signal,[9],"3.36 fold enrichment (6-mer frequency, TF over GST control)"
same,binding signal,[10],"1.27 fold enrichment (6-mer frequency, TF over GST control)"
same,binding signal,[11],"1.26 fold enrichment (6-mer frequency, TF over GST control)"
same,binding signal,[12],"1.31 fold enrichment (6-mer frequency, TF over GST control)"
same,binding signal,[13],"1.27 fold enrichment (6-mer frequency, TF over GST control)"
same,binding signal,[14],"1.26 fold enrichment (6-mer frequency, TF over GST control)"
same,binding signal,[15],"1.24 fold enrichment (6-mer frequency, TF over GST control)"
same,binding signal,[16],"1.23 fold enrichment (6-mer frequency, TF over GST control)"
same,binding signal,[17],"1.26 fold enrichment (6-mer frequency, TF over GST control)"
same,binding signal,[18],"1.22 fold enrichment (6-mer frequency, TF over GST control)"
